Assay outcomes: PubChem, National Center for Advancing Translational Sciences (NCATS)
G9a block: qHTS Assay for Inhibitors of Histone Lysine Methyltransferase G9a; AID 504332, 2011; actives 8.8% (n = 350,000); Histone-lysine N-methyltransferase EHMT2 (Homo sapiens), Q96KQ7; Potency, µM (doses to about 102 µM), for inactives: at the highest dose activity, negative = inhibition, actives largely listed as inhibitors; G9a H3K9 monomethylation, AlphaScreen, 2 h; further: on the % scale 0 is the no-effect control and ±100 the full control effect; nearly all actives have a fitted effect of over 75% in size
Target sequence (Q96KQ7 913-1193 limits assumed): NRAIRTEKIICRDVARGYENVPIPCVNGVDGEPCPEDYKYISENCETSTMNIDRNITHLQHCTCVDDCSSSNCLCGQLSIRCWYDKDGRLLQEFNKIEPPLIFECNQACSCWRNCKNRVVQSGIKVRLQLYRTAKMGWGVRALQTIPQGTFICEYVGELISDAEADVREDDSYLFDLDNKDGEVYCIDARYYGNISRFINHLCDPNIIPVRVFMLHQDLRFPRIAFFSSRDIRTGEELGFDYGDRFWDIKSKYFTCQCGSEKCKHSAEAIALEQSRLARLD
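Using a bead-based AlphaScreen, monomethylated H3K9 product from 2 h room-temperature reactions (G9a 20 nM, peptide 500 nM, SAM 20 uM) was detected with 0.5 ug/mL rabbit anti-H3K9me1 antibody.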
HP1b binding inh: HTS for Inhibitors of HP1-beta Chromodomain Interactions with Methylated Histone Tails; Chromobox protein homolog 1 (Homo sapiens), P83916; AlphaScreen HP1-beta / biotin-H3K9me3 peptide binding; Potency, µM (top dose mostly 114 µM), without a hit: top-dose activity change, negative = inhibition, usual class: inhibitors; actives 0.56% (n = 390,000); AID 540317, 2011; further: nearly all actives have a fitted effect of over 70% in size
Target sequence (P83916 whole entry, looked up): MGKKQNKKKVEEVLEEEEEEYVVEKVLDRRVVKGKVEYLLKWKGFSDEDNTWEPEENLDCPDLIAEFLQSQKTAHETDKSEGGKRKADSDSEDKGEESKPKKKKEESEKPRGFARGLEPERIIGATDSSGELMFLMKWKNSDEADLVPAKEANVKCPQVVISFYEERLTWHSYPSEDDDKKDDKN
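AlphaScreen: HP1-beta (50 nM) preformed 30 min with biotin-H3(1-18)K9me3 peptide (50 nM) in PBS pH 7.4, 0.01% Tween-20. Compound added for 30 min at RT, then streptavidin donor/nickel chelate acceptor beads (10 ug/mL) for 30 min.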
BAZ2B inh: qHTS Assay for Inhibitors of BAZ2B; Bromodomain adjacent to zinc finger domain protein 2B (Homo sapiens), Q9UIF8; Potency, µM (titrated, usually from 114 µM), for inactives: at the top dose activity change, negative = inhibition, actives largely listed as inhibitors; actives 4.4% (n = 360,000); AlphaScreen BAZ2B-H3K14Ac peptide displacement; further: on the % scale 0 is the no-effect control and ±100 the full control effect; nearly all actives have a fitted effect of over 60% in size
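Inhibition is scored as reduced AlphaScreen emission. The BAZ2B/b-H3(5-23)K14Ac complex (50 nM each) in PBS pH 7.4, 0.01% Tween-20 meets compound (up to 110 uM) for 30 min at RT before bead addition.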
Sfp inh: qHTS Assay for Inhibitors of Bacillus subtilis Sfp phosphopantetheinyl transferase (PPTase); 4'-phosphopantetheinyl transferase ffp (Bacillus subtilis), Q9F4F7; Potency, µM, for inactives: largest response in the series, negative = inhibition, hits mostly inhibitors; Biochemical Sfp PPTase activity, qHTS; actives 3.5% (n = 310,000);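 further: the enzyme is Sfp with the accession as filed and its product quenches rhodamine fluorescence; 0% = enzyme reaction without inhibitor and -100% = no enzyme wells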
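After 15 min at room temperature with compound, 15 nM Sfp received 5 uM rhodamine-CoA plus 12.5 uM BHQ-2-ybbR (50 mM Hepes pH 7.6, 10 mM MgCl2). Rate came from the fluorescence difference over 30 min, ex 525/em 598 nm.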
JMJD2A Tudor: qHTS Assay for Inhibitors of JMJD2A-Tudor Domain | Potency, µM (series often up to 114 µM), inactives show at the highest dose activity change, negative = inhibition, usual class: inhibitors | actives 4.4% (n = 390,000) | AlphaScreen JMJD2A-Tudor / H3K4me3 peptide binding | Lysine-specific demethylase 4A (Homo sapiens), O75164 | AID 504339, 2011; further: on the % scale 0 is the no-effect control and ±100 the full control effect; nearly all actives have a fitted effect of over 50% in size
L3MBTL1 block: qHTS Assay for the Inhibitors of L3MBTL1; AlphaScreen L3MBTL1–H3K9me1 peptide binding; Potency, µM (top dose mostly 57.1 µM), without a hit: top-dose activity, negative = inhibition, actives largely listed as inhibitors; actives 0.66% (n = 230,000); further: on the % scale 0 is the no-effect control and ±100 the full control effect; nearly all actives have a fitted effect of over 60% in size
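AlphaScreen proximity signal between nickel-chelate acceptor and streptavidin donor beads (final 10 ug/mL) reports binding of 50 nM L3MBTL1 to 75 nM biotin-H3 K9me1 peptide; complex incubated with compounds 30 min at room temperature; cefsulodin titration as control.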
Active calls of the source: *; ? = inconclusive; / = no result shown; [ ] = dose if it differs, or a comment. Most compounds without a hit are left out; they make up all but 12% or so of the library. The call rests on the fitted dose curve; in most records, active means well fitted curve in the direction sought with a large enough effect; inconclusive means small, poorly fitted or top-dose-only effect, or another doubt; inactive means no such curve, though single readings can be large; an effect the other way counts as inactive or inconclusive. Potency means the concentration at half of the fitted maximal effect.

SMILES | G9a block | HP1b binding inh | BAZ2B inh | Sfp inh | JMJD2A Tudor | L3MBTL1 block
O=S(=O)(NCc1ccccn1)c1ccccc1 | 17.3%[59 µM] | 21.6% | -0.7% | -4.0% | 8.91µM* | /
COC1CCCN(Cc2c(C(=O)N3CCN(C4CCCCC4)CC3)nc3ccccn23)C1 (stereo not given) | 79.4µM* | 26.2% | ? | 12.2% | -11.9% | /
N#Cc1ccccc1S(=O)(=O)N1CCN(c2nc(-c3cccnc3)nc3ccccc23)CC1 | 50.1µM* | 12.1% | 13.7% | / | ? | -8.8%
CCCCCCOC(=O)c1cccnc1 | 26.0%[59 µM] | / | / | 10.6% | / | /
COc1ccc(C(CCN2CCCC(C)C2)c2c(OC)cc(OC)c3c2OC(=O)CC3c2cc(OC)c(OC)c(OC)c2)cc1 (stereo not given) | -5.8%[59 µM] | 6.8% | -24.4% | 1.7% | -21.4% | /
COc1cccc(NC(=O)CSc2nccn2-c2cccc(OC)c2)c1 | 39.8µM* | -25.1% | ? | 12.5% | ? | -10.1%
Cn1c2ccsc2c2cnn(Cc3ccc(F)cc3)c(=O)c21 | 2.7%[12.7 µM] | / | 9.1% | / | / | 3.0%
CC(=O)OCCN1C(=O)c2c(C)nc3ccc(S(=O)(=O)N4CCOCC4)cc3c2C1=O | / | / | / | -0.9% | / | /
Cc1cc(-n2c(C)nc3ccccc3c2=O)ccc1NC(=O)c1cccc([N+](=O)[O-])c1 | -2.9%[59 µM] | 29.1% | 3.1% | / | -9.1% | /
CNC(=O)c1[nH]cnc1C(=O)Nc1cccc(OC)c1 | ? | 16.3% | 50.1µM* | -23.8% | -25.8% | /
Cc1[nH]c2ccccc2c1/C=N/Nc1ccccn1 | ? | / | 35.5µM* | ? | / | ?
COc1ccc(NC(=O)c2c(C)oc3ccc(O)c(CN4CCCCCC4)c23)cc1 | -10.5%[59 µM] | 23.8% | -27.1% | / | ? | /
COc1cccc(/C=C2\SC(=S)N(C(Cc3ccccc3)C(=O)O)C2=O)c1 (stereo not given) | 44.7µM* | 40.9% | ? | -16.6% | -34.3% | -19.1%
CCC(c1nnnn1Cc1ccco1)N(Cc1cc2cc(C)cc(C)c2[nH]c1=O)CC1CCCO1 (stereo not given) | ? | ? | ? | 22.4µM* | -20.5%[11.4 µM] | /
CCC(=O)c1c[nH]c(C(=O)NCc2ccccc2OC)c1 | -0.1% | 38.5% | 79.4µM* | 23.6% | -10.6% | /
COc1cccc(Cc2nc3ccccc3nc2SCC(=O)NCCc2ccccc2)c1 | ? | 21.5%[57 µM] | 12.8% | / | -17.2% | /
CCC1CCCCN1C(=O)c1ccc2c(c1)N(Cc1cccc(Cl)c1)C(=O)c1ccccc1S2(=O)=O (stereo not given) | -23.3%[59 µM] | 11.4% | -2.2% | / | -29.5% | /
CC1(C)CC(=O)C(C(C2=C(O)CC(C)(C)CC2=O)c2cccnc2)C(=O)C1 (stereo not given) | 50.1µM* | 61.3% | 27.5% | 4.8% | -17.2% | -0.1%
CC(C)NC(=O)CCCN1C(=O)CCn2nc(-c3cccn3C)cc21 | 9.7%[59 µM] | 6.3%[57 µM] | -10.1% | / | -24.0% | /
CCOc1ccc(OCCC(=O)OCC(=O)N2CCN(S(=O)(=O)c3ccc(C)cc3)CC2)cc1 | 56.2µM* | 33.1% | -21.2% | / | -13.6% | -27.7%
COc1ccc(Cn2ccnc2SCC(=O)NC2CCCC2)cc1 | -26.6% | 7.3% | -16.1% | 12.5% | -19.3% | /
O=C(COC(=O)C1Cc2ccccc2CN1C(=O)c1ccccc1)Nc1ccc(SC(F)F)cc1 (stereo not given) | 79.4µM* | ? | -12.1% | 15.4% | -32.2% | -5.0%
CCOc1ccccc1C1CC(=O)NC(SCC(=O)Nc2nccs2)=C1C#N (stereo not given) | 14.1µM* | 34.1% | -12.1% | ? | -15.1% | /
Oc1c(Br)cc(Br)cc1CNc1cnc2ccccc2c1 | / | 4.9% | ? | -17.0% | ? | 9.2%
CCN(CCCNC(=O)CSc1cc(=O)n(C)c2cc(Cl)ccc12)c1ccccc1 | ? | 11.3% | / | / | ? | /
SMILES | G9a block | HP1b binding inh | BAZ2B inh | Sfp inh | JMJD2A Tudor | L3MBTL1 block
Cc1cccc(C(=O)Nc2cc3c(cc2N2CCCCC2)n(C)c(=O)n3C)c1 | -41.9%[59 µM] | 15.0% | 50.1µM* | / | -21.6% | /
Cc1nc2ccccc2c(=O)n1-c1ccc(NC(=O)c2cccc([N+](=O)[O-])c2)cc1 | -15.8%[59 µM] | 10.0% | -0.7% | / | -17.2% | /
O=C(COC(=O)CCCOc1ccc(Cl)cc1Cl)Nc1cccc(Cl)c1 | 68.9%[59 µM] | 78.4% | 19.5% | 1.5% | 26.4% | 28.1%
CN(Cc1nc(-c2ccc(Cl)cc2)no1)S(=O)(=O)c1ccccc1 | 8.6%[59 µM] | 98.9% | 39.8% | / | 55.7% | /
CCN(CC)CCOC(=O)C1(c2ccccc2)CCCC1 | -40.7%[12.7 µM] | 37.3% | -2.1% | 13.5% | 0.0% | /
CCCCOc1ccc(C(=O)N/C(=C\c2ccc(Br)cc2)C(=O)NC2CCCCC2)cc1 | -2.5%[59 µM] | 16.7% | 1.5% | / | -15.0% | /
C=CCn1c(SCC(C)=O)nc2scc(-c3ccco3)c2c1=O | 7.94µM* | ? | 44.7µM* | 7.08µM* | 50.1µM* | /
Cc1snnc1C(=O)NC(=S)Nc1ccccc1 | ? | -6.1% | -17.9% | 39.8µM* | -28.3% | -0.9%
COc1cc(C2CC(=O)NC(SCC(=O)Nc3ccccc3C)=C2C#N)ccc1O (stereo not given) | -3.7%[59 µM] | 26.5% | -6.4% | 3.7% | -8.7% | -7.3%
CCOC(=O)C1CCN(C(=S)Nc2ccc(C)cc2)CC1 | -18.6% | 52.0% | -24.7% | 6.9% | -12.9% | -1.1%
CS(=O)(=O)N1CCN(S(=O)(=O)c2ccccc2[N+](=O)[O-])CC1 | 0.2% | -4.5% | -14.4% | 11.2% | -6.0%[11.4 µM] | -2.0%
COc1ccc(-c2cc(-c3ccco3)[nH]c(=O)c2C#N)cc1 | / | 17.4% | 56.2µM* | 50.1µM* | ? | /
CC1(NC(=O)CC[N+](C)(C)CCO)CS(=O)(=O)CC1S(=O)(=O)[O-] (stereo not given) | ? | / | 50.1µM* | -7.6% | / | 12.6µM*
Cn1c(CC2C(=O)Nc3ccc(Br)cc32)nc2ccccc2c1=O (stereo not given) | 50.1µM* | 31.2% | -4.0% | -3.3% | -15.0% | -0.5%
O=C(C1COc2ccccc2O1)N1CCCC1 (stereo not given) | 0.6% | 33.1% | -11.7% | 13.6% | -7.7% | /
O=C1c2cccc3c(N4CCOCC4)c([N+](=O)[O-])cc(c23)C(=O)N1c1cccc2ccccc12 | 11.2µM* | -11.6% | ? | -17.3% | ? | ?
